Source: PubChem BioAssay (several laboratories)
LYP inh 2: blocks human PTPN22 phosphatase activity; Q9Y2R2; recombinant LYP catalytic domain, DiFMUP fluorescence; inhibition, % at 2 µM; 0.21% of 96,000 active; AID 640;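 active = inhibition at 2 µM at or above a set limit, the screen mean plus 3 SD, cut at about 24% in these data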;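 also: 0% = DMSO with enzyme and 100% = enzyme fully blocked by orthovanadate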
PLK1 inh: inhibitors of human PLK1 kinase | recombinant PLK1 kinase, TR-FRET peptide phosphorylation | inhibition, % at 10 µM | 0.53% of 97,000 active | AID 619;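 active = inhibition of 50% or more in the single-concentration screen; inactive = inhibition below 50%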;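 also: 0% = DMSO max control and 100% = H-89 dihydrochloride min control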
Target sequence (P53350 whole entry, looked up): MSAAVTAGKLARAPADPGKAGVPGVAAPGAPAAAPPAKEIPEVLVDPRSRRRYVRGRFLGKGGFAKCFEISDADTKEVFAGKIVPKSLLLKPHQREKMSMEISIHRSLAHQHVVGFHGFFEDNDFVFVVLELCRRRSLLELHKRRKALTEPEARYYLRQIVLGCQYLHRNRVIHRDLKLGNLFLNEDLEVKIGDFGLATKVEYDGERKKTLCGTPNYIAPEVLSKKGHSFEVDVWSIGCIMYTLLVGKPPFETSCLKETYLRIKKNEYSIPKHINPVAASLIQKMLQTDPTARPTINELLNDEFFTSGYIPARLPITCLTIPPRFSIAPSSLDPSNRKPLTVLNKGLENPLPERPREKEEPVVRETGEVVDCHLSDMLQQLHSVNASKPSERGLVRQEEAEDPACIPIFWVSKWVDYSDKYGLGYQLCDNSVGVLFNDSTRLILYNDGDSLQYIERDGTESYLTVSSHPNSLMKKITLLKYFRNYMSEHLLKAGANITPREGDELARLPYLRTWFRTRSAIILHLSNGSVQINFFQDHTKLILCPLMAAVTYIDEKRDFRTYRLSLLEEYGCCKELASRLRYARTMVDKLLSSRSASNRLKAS
LYP act: increases human PTPN22 phosphatase activity; Q9Y2R2; recombinant LYP, DiFMUP fluorescence; 0 = plate median, 100 = signal doubled; 0.11% of 96,000 active; activation, % at 2 µM; AID 697;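 active = activation at 2 µM above a set limit, the mean plus 5 SD, cut at about 37% in these data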
EphB4 ephrin blk: EphB4-ephrin-B2 interaction antagonism | AID 720 | EphB4 LBD / TNYL-RAW-Alexa532 peptide, fluorescence polarization | 0.15% of 97,000 active | P54760 | inhibition, % at 7 µM;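 active = inhibition above the screen-wide mean inhibition plus 3 SD, cut at about 15% in these data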;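 also: 0% = DMSO wells and 100% = excess unlabeled TNYL-RAW peptide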
Plk1 PBD FP: blocks phosphopeptide binding to human Plk1 polo box domain; 0.13% of 97,000 active; Plk1 PBD phosphopeptide binding, fluorescence polarization; inhibition, %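 (tested at about 20 µM)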; AID 693; in the data active = inhibition above about 34%, passing the limit was not always enough
* hit, by the source's call; · = no result given; [ ] = remark or other dose. An excerpt weighted towards active compounds, which were near 1.2% of everything screened.

SMILES	LYP inh 2	PLK1 inh	LYP act	EphB4 ephrin blk	Plk1 PBD FP
Cc1cccc2c(C(=O)O)c3c(nc12)CCCCC3	-5.5	-2.6	2.4	16.6*	-8.2
CCOc1ccc2nc(SCC(=O)Nc3ccc4c(c3)OCCO4)[nH]c2c1	3.5	-10.8	-0.6	4.7	-5.9
C=CCn1c(C#N)c(N)sc1=N	1.3	8.2	-2.3	15.3*	-11.3
Cc1ccc(-c2nc(CS(=O)(=O)CC(=O)NC3CCCCC3C)c(C)o2)cc1 (stereo unspecified)	·	53.5*	·	-4.8	-20.6
COCCn1c(SCC(=O)Nc2nnc(C)s2)nnc1-c1c[nH]c2ccccc12	-0.1	-8.3	-2.8	-4.0	-10.8
CCCN(CCC)S(=O)(=O)c1ccc(NC(=O)c2cc(C(=O)OC)cc([N+](=O)[O-])c2)cc1	8.4	-4.7	-8.7	-8.0	25.8
O=C(COc1ccccc1)Nc1nnc(-c2ccccc2)o1	-7.0	-6.9	3.0	1.8	-9.7
Cn1c(C(=O)N2CCN(c3ccc(Cl)cc3)CC2)cc2c(=O)[nH]c3ccccc3c21	7.5	51.5*	-8.1	2.5	16.4
CN(Cc1ccccc1)c1oc(COc2ccccc2F)nc1C#N	·	69.2*	·	4.3	-13.0
CCn1c(=O)cc(SCC(=O)N2CCN(c3ccccc3OC)CC2)c2ccccc21	3.0	1.4	-6.2	2.9	-2.7
Cc1ccsc1C1C2=C(CC(C)(C)CC2=O)Nc2ncnn21 (stereo unspecified)	-5.3	26.1	2.1	-6.9	-14.0
CCN(CC)C(=O)Cn1cnc([N+](=O)[O-])n1	3.2	-15.2	1.8	-6.5	7.7
COc1ccccc1-c1c(C(F)(F)F)oc2cc(OC(=O)c3cccc([N+](=O)[O-])c3C)ccc2c1=O	-0.2	-17.1	3.1	1.5	-24.0
Cn1c(SCc2ccccc2)nnc1-c1c[nH]c2ccccc12	9.0	-18.3	-9.8	3.9	-10.2
Cc1ccc(-c2nnc(CSc3nnc(COc4cccc5ccccc45)n3-c3ccccc3)o2)cc1	33.2*	-12.9	-33.4	-4.1	47.4*
O=C(Cc1cnn(-c2ccccc2)c1)c1ccc(O)c(O)c1O	28.6*	44.1	-26.7	-10.3	-8.7
CN(C=O)CP(=O)(O)CN1CCCCC1	-7.8	-7.4	4.1	2.6	15.6
COc1ccc(C(=O)c2sc3nc(-c4ccccc4)ccc3c2N)cc1OC	25.0*	-21.7	-23.4	-3.4	-21.3
CCOCC(=O)Nc1nc2c(s1)C(=O)CC(C)(C)C2	4.0	41.4	-5.6	-4.9	10.3
CCOC(=O)c1sc2nc(C)c3c(c2c1N)CC(C)(C)OC3	-11.9	-17.2	10.8	15.4*	-9.0
N#Cc1cc([N+](=O)[O-])ccc1Oc1cccc(/C=N/NC(=O)c2cccc(Cl)c2)c1	8.0	-7.2	-5.2	2.2	-8.9
COC(=O)C(C)Sc1nnc(Cc2cc(=O)[nH]c(=O)[nH]2)n1-c1cccc(OC)c1 (stereo unspecified)	3.7	-5.8	-5.2	2.6	-1.4
CCOc1ccc(OCCN2C(=O)NC(Cc3c[nH]c4ccccc34)C2=O)cc1 (stereo unspecified)	0.7	-2.2	-0.1	0.6	-5.5
O=C(NCCN1CCN(c2ccccc2)CC1)C1CCN(S(=O)(=O)N2CCOCC2)CC1	4.7	56.0*	-6.2	-0.6	-9.0
CCC(=O)Nc1sc2c(c1C(N)=O)CCC2	-1.7	5.0	-0.1	-1.2	-20.2
SMILES	LYP inh 2	PLK1 inh	LYP act	EphB4 ephrin blk	Plk1 PBD FP
Cc1nc(SCC(=O)NCCc2ccccc2)nc(C)c1C	-1.6	6.3	-1.9	4.1	10.2
COc1cccc(-c2nc(CS(=O)CC(=O)NC3CC3)c(C)o2)c1 (stereo unspecified)	·	69.3*	·	-2.6	-11.9
Cc1nnc(N(Cc2ccco2)C(=O)c2ccc(C#N)cc2)s1	26.9*	-7.2	-26.6	-1.7	2.0
CC1CCc2c(sc(NC(=O)c3ccc(Cn4cc([N+](=O)[O-])cn4)o3)c2C#N)C1 (stereo unspecified)	25.4*	-8.3	-22.2	4.5	-5.8
CCn1c(CSc2nnc(-c3cccnc3)n2-c2ccccc2C)nc2cc(C(=O)O)ccc21	4.1	37.9	-0.4	29.5*[fluorescence artefact?]	-10.7
CCCC(CCC)C(=O)Nc1cccc(C(=O)O)c1	6.1	-10.6	-7.0	-0.2	7.0
COCc1cc(C)nc(Nc2ccccc2C)c1C#N	26.0*	-12.1	-26.5	0.6	-14.3
Cc1ccc(Nc2cc(C)nn2-c2nc(C)cc(=O)[nH]2)cc1	25.5*	5.8	-27.3	5.9	8.8
Cc1ccc(C(=O)n2cnnc2N)cc1	-24.0	3.4	25.7	-3.1	-9.7
c1ccc(-c2ccc(C3=Nn4c(nnc4-c4cc(-c5ccccc5)n[nH]4)SC3)cc2)cc1	42.2*	-14.0	-40.3	2.0	4.3
Cn1c(SCC(=O)N2CCN(c3ccccc3)CC2)nnc1-c1c[nH]c2ccccc12	·	67.0*	·	-0.9	15.1
CCCCn1c2nc3ccccc3nc2c2c(=O)n(C(C)CC)cnc21 (stereo unspecified)	-7.7	-13.8	7.7	-0.3	15.1
CC1(C)Cc2ccccc2-c2nnc(SCC(=O)Nc3nc4ccccc4s3)n21	3.5	-4.3	-4.1	17.8*	-11.3
O=C(O)C1C2C=CC3(CN(Cc4ccco4)C(=O)C13)O2 (stereo unspecified)	·	58.5*	·	-2.9	2.2
Cc1nc(NC(=O)CC(C)C)sc1-c1csc(Nc2ccc(Cl)cc2)n1	50.6*	-17.2	-49.0	0.9	11.2
CC(=O)N1CCN(c2cc(N3CCc4ccccc4C3)c(F)cc2[N+](=O)[O-])CC1	11.7	-6.3	-7.1	-5.8	10.9
CC(C)CC(OC(=O)c1ccco1)C(=O)NC1CCCCC1 (stereo unspecified)	-6.5	-10.2	2.8	-12.7	1.9
Cc1ccc2c(CC(=O)N3CCN(S(=O)(=O)c4ccc5c(c4)OCCO5)CC3)coc2c1	2.6	-9.4	-5.5	-4.4	-1.6
Cc1ccc(CSc2nnc(-c3ccccc3N)c(=O)[nH]2)cc1	28.9*	2.4	-29.6	-3.5	-9.2
CCOC(=O)c1c2ccc(OCC(=O)N/N=C/c3ccc(C)cc3)cc2n2ccccc12	24.2*	-22.7	-21.7	-1.3	1.1
O=C(c1ccccc1Nc1ccc(SC(F)F)cc1)N1CCCCCC1	5.6	-4.0	-0.5	4.8	15.3
Cc1ccc2nc3c(c(C(=O)O)c2c1)CCC3	-2.8	1.1	1.6	2.4	-14.5
Cc1cc(C)c2c(=O)[nH]c(SCC(=O)N3CCCCC3)nc2n1	5.5	6.7	-6.9	2.2	9.8
Cc1cc2oc(C(=O)N(Cc3ccco3)C3CCS(=O)(=O)C3)cc(=O)c2cc1Cl (stereo unspecified)	9.3	-10.5	-9.7	7.1	-32.0
O=C1CC(NCc2ccc3c(c2)OCO3)C(=O)N1Cc1ccc2c(c1)OCO2 (stereo unspecified)	-4.4	-7.5	1.5	1.3	-23.0
COc1cccc(-n2c(Cc3cc(=O)[nH]c(=O)[nH]3)nnc2SC(C)C)c1	·	61.9*	·	-6.3	-2.3
CCCc1nnc(NC(=O)CNc2ccc(F)cc2)s1	0.2	14.1	-3.0	16.0*	-18.1
N#Cc1c(Cl)nc(SCc2ccccc2)nc1-c1ccccc1	5.3	-5.3	-3.1	-2.4	-2.6
